The whole screen tested about 40,000 compounds, of which about 1,400 (3.5%) were called active. The sample holds actives, similar compounds and a random draw of the others, so the mix is not that of the screen.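 How the source made its calls: active means any of four per-well response measures lying three or more SD from its plate-wide compound average, in either direction; inactive means the rest, inconclusive results apart.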

Sequence of Voltage-dependent calcium channel gamma-2 subunit (Mus musculus) + Glutamate receptor 2 (Rattus norvegicus) (O88602 whole entry, looked up): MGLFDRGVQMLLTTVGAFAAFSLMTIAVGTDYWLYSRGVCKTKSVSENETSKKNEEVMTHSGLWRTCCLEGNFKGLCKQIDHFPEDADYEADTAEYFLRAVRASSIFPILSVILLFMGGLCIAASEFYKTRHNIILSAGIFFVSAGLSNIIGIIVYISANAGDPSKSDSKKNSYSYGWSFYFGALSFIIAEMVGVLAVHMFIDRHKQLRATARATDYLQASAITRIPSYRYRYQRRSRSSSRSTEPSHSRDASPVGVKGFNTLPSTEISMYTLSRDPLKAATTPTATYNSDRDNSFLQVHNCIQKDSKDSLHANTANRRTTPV
Sequence of Voltage-dependent calcium channel gamma-2 subunit (Mus musculus) + Glutamate receptor 2 (Rattus norvegicus) (P19491 whole entry, looked up): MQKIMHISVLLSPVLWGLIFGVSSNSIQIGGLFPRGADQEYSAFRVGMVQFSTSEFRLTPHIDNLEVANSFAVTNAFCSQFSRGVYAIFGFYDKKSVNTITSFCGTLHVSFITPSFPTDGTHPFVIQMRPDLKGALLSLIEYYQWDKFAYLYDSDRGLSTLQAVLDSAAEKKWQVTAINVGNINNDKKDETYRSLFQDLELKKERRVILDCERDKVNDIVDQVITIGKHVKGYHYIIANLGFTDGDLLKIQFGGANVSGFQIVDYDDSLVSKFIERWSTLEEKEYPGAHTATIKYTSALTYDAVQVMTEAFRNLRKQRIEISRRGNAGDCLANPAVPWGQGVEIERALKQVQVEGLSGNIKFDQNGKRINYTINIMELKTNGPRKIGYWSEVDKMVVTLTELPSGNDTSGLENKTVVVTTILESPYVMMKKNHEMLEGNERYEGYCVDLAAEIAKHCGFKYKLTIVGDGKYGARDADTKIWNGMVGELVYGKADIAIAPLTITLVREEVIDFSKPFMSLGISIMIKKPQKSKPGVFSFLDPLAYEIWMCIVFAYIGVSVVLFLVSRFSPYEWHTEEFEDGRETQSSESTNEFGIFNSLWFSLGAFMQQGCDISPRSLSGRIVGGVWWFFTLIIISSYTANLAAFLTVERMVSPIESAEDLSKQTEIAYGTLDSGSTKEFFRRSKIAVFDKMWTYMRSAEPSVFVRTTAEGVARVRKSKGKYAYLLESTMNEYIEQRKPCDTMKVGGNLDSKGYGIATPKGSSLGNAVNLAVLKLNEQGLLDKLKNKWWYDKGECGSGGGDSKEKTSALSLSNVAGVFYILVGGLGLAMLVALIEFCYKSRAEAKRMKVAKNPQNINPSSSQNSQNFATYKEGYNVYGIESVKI

This assay concerns the target Voltage-dependent calcium channel gamma-2 subunit (Mus musculus) + Glutamate receptor 2 (Rattus norvegicus) (UniProt O88602+P19491). The assay can be described thus: AMPAR-TARP gamma-2 complex positive or negative modulation – cell-based, membrane potential dye, primary screen (AID 1259245). The conditions noted are these: HEK293 GluA2+stargazin, membrane potential dye (FDSS), glutamate EC50, at 30 µM, hits were called plate by plate, in both directions; compound max-min signal: compound-alone response (agonism); glutamate slope, % of max: measured here: glutamate response slope, % max.
On to `Cn1cc(C(=O)NCc2c(F)cccc2F)nn1`, for which the compound max-min signal amounted to 0.0862; the glutamate response, % of max was 93.4% (active); the glutamate slope, % of max amounted to 99.8%.

As for `Cc1cc(NC(=O)C(C)Oc2ccccc2)n(-c2nc3c(cnn3-c3ccc(C)c(C)c3)c(=O)[nH]2)n1` (stereo unspecified), the compound max-min signal amounted to 0.407; the glutamate response, % of max is 19.4% (active); the glutamate slope, % of max was found to be 19.7%.

For the compound `CCOc1ccccc1NC(=O)Cn1nc(-c2cc(C)c(C)cc2C)ccc1=O`, the compound max-min signal was found to be 0.0944; the glutamate response, % of max is 64% (inactive); the glutamate slope, % of max was determined as 97.5%.

Take `Cc1nn(-c2ccccc2)c2ncc(C(=O)Nc3ccc(F)cc3F)c(Cl)c12`: the compound max-min signal worked out at 0.0815; the glutamate response, % of max is 20.8% (inactive); the glutamate slope, % of max was determined as 43.5%.

On to `COc1ccc2cc(CNc3ccccc3)c(=O)n(CC(=O)Nc3ccccc3OC)c2c1`, for which the compound max-min signal turned out to be 0.0876; the glutamate response, % of max is -1.71% (active); the glutamate slope, % of max was found to be 4.4%.

Regarding `O=C(Nc1cc(-c2ccco2)nn1-c1nc(-c2ccccc2)cc(=O)[nH]1)c1ccco1`, the compound max-min signal worked out at 0.115; the glutamate response, % of max is 35.5% (inactive); the glutamate slope, % of max is 53.1%.

For `Cn1cccc1C(CNS(=O)(=O)c1ccc(F)cc1)N1CCOCC1` (stereo unspecified), the compound max-min signal came to 0.0736; the glutamate response, % of max was 28.1% (inactive); the glutamate slope, % of max came out at 55.5%.

As for `CC(O)(CNC(=O)NCc1ccc(F)cc1)c1ccc(-c2ccccc2)cc1` (stereo unspecified), the compound max-min signal is 0.113; the glutamate response, % of max is 15.8% (inactive); the glutamate slope, % of max came to 57.2%.

Regarding `C=CCNC(=O)NC1CCCCC1N1C(=O)CSC1=O` (stereo unspecified), the compound max-min signal came out at 0.12; the glutamate response, % of max was 10.5% (inactive); the glutamate slope, % of max was found to be 45.6%.

For the compound `COc1ccc(CC(=O)Nc2ccc3c(c2)N(S(=O)(=O)c2ccccc2)CCC3)cc1`, the compound max-min signal is 0.0777; the glutamate response, % of max was 49% (inactive); the glutamate slope, % of max worked out at 74.3%.

Turning to `Cc1ccc(-n2ccnc2N2CCN(CC(=O)Nc3ccc4c(c3)OCO4)CC2)cc1`, the compound max-min signal is 0.0402; the glutamate response, % of max was 18.2% (inactive); the glutamate slope, % of max was determined as 39.2%.

Take `CC(Oc1ccccc1)C(=O)N1CCN(c2ncnc3c2nnn3-c2ccc(Cl)cc2)CC1` (stereo unspecified): the compound max-min signal was 0.0923; the glutamate response, % of max was 46% (inactive); the glutamate slope, % of max was 58.4%.

For the compound `Cc1noc(C2CN(S(=O)(=O)c3ccc(Cl)cc3)C2)n1`, the compound max-min signal was 0.142; the glutamate response, % of max is 44.3% (inactive); the glutamate slope, % of max worked out at 70.8%.

For the compound `COc1ccc(S(=O)(=O)NCC(c2ccc(C)cc2)N2CCN(C)CC2)cc1OC` (stereo unspecified), the compound max-min signal stood at 0.0672; the glutamate response, % of max was 37.4% (inactive); the glutamate slope, % of max amounted to 55.5%.

With `CCOC(=O)C(CC)Sc1ccnc2c1c(=O)n(C)c(=O)n2C` (stereo unspecified), the compound max-min signal was found to be 0.0572; the glutamate response, % of max was 21.5% (inactive); the glutamate slope, % of max was determined as 49.8%.

Regarding `CCc1ccccc1NC(=O)NCCOc1ccc2nnc(-c3cccc(F)c3)n2n1`, the compound max-min signal worked out at 0.131; the glutamate response, % of max was 41.1% (active); the glutamate slope, % of max was determined as 52.3%.

As to `Cc1c(C)n2c3c(=O)n(C/C=C/c4ccccc4)c(=O)n(C)c3nc2n1-c1ccccc1O`, the compound max-min signal was 0.0773; the glutamate response, % of max is 13.8% (inactive); the glutamate slope, % of max was found to be 35.4%.

Turning to `COc1cn(CC(=O)Nc2cccc(C)c2C)c(CN2CCOCC2)cc1=O`, the compound max-min signal is 0.0306; the glutamate response, % of max was 11% (inactive); the glutamate slope, % of max is 23.6%.

As to `O=c1oc(-c2ccncc2)nc2c(Cl)cccc12`, the compound max-min signal was 0.253; the glutamate response, % of max was 22.4% (active); the glutamate slope, % of max amounted to 51.7%.

`COc1ccc(-c2cc3ccc4c(c3oc2=O)CN(C2CCS(=O)(=O)C2)CO4)cc1OC` (stereo unspecified): the compound max-min signal was 0.083; the glutamate response, % of max is 20.7% (inactive); the glutamate slope, % of max is 43.1%.

With `Cn1nnc2c(N3CCN(C(=O)c4cc5ccccc5o4)CC3)ncnc21`, the compound max-min signal worked out at 0.0567; the glutamate response, % of max was 24.9% (inactive); the glutamate slope, % of max worked out at 41.7%.

As for `CCn1ccnc1N1CCN(C(=O)c2ccccc2Cl)CC1`, the compound max-min signal amounted to 0.0774; the glutamate response, % of max was 50% (inactive); the glutamate slope, % of max is 67.4%.

As to `Cc1cc(C)c2c(n1)nn1c(-n3ccnc3)cc(C)nc21`, the compound max-min signal was 0.202; the glutamate response, % of max is 43.8% (inactive); the glutamate slope, % of max was 65.7%.

Consider `COc1ccc(OC)c2sc(N(Cc3ccccn3)C(=O)Cc3ccc(S(C)(=O)=O)cc3)nc12`, for which the compound max-min signal is 0.0642; the glutamate response, % of max was 28.9% (inactive); the glutamate slope, % of max worked out at 45.5%.

In the case of `COc1ccccc1CCNC(=O)C(=O)Nc1cc([N+](=O)[O-])ccc1C`, the compound max-min signal stood at 0.125; the glutamate response, % of max was 47.7% (inactive); the glutamate slope, % of max came out at 62.3%.

`Cc1ccc2cc(CNc3ccccc3)c(=O)n(CC(=O)Nc3ccccc3C)c2c1`: the compound max-min signal came to 0.0993; the glutamate response, % of max is 29.6% (inactive); the glutamate slope, % of max is 44.3%.

As to `COc1cccc(C(=O)Nc2nnc(-c3ccc(OC)c(OC)c3)o2)c1`, the compound max-min signal was 0.128; the glutamate response, % of max was 35.2% (inactive); the glutamate slope, % of max stood at 53.9%.

Regarding `COCC(C)(O)CNC(=O)Cc1cccc(C)c1` (stereo unspecified), the compound max-min signal is 0.0936; the glutamate response, % of max is 4.21% (active); the glutamate slope, % of max came out at 14.9%.

Regarding `COCC(=O)Nn1cnc2c(cnn2C(C)(C)C)c1=O`, the compound max-min signal came out at 0.121; the glutamate response, % of max is -2.09% (active); the glutamate slope, % of max was 5.77%.

With `CSc1ccccc1NC(=O)c1nc(-c2cnccn2)no1`, the compound max-min signal stood at 0.143; the glutamate response, % of max was 23.2% (inactive); the glutamate slope, % of max was 49.2%.

Regarding `CCSc1ccccc1C(=O)NCC(O)(c1ccccc1)C1CC1` (stereo unspecified), the compound max-min signal is 0.0554; the glutamate response, % of max was 28.7% (active); the glutamate slope, % of max worked out at 57.8%.

In the case of `Cc1cc(C)cc(-n2c(SCC#N)nc3cc(C(=O)NC4CCCC4)ccc3c2=O)c1`, the compound max-min signal was 0.127; the glutamate response, % of max was 50.2% (inactive); the glutamate slope, % of max is 72.1%.

`CCCOc1ccc(N2CCN(C(=O)COc3ccc4ccccc4c3)CC2)nn1`: the compound max-min signal is 0.0411; the glutamate response, % of max was 42.7% (inactive); the glutamate slope, % of max was determined as 61.1%.

Turning to `O=C(CCn1ccc(=O)[nH]c1=O)N1CCN(c2ccc(-c3ccccn3)nn2)CC1`, the compound max-min signal is 0.117; the glutamate response, % of max was 16.7% (inactive); the glutamate slope, % of max was 21.1%.

As for `CCCN(CCC)S(=O)(=O)c1cc([N+](=O)[O-])ccc1C`, the compound max-min signal came out at 0.0514; the glutamate response, % of max is 71% (active); the glutamate slope, % of max amounted to 88.7%.

As for `CCOc1ccc(S(=O)(=O)NCC(O)c2ccsc2)cc1F` (stereo unspecified), the compound max-min signal was 0.128; the glutamate response, % of max is 48.1% (inactive); the glutamate slope, % of max came to 69%.

On to `COc1ccc(-c2ccc(=O)n(CCCC(=O)Nc3ccccc3-c3ccccc3)n2)cc1`, for which the compound max-min signal came out at 0.0404; the glutamate response, % of max is 21.1% (inactive); the glutamate slope, % of max stood at 39%.
